Screening data (PubChem BioAssay)
RORgamma inh – qHTS for inhibitors of ROR gamma transcriptional activity; Nuclear receptor ROR-gamma (Mus musculus), P51450; Drosophila S2 Gal4-RORgamma UAS-luciferase reporter, 20 h; Potency, µM (top dose mostly 53.6 µM), most hits filed as inhibitors; hit rate 5.4% among 310,000; AID 2551, 2010; note: nearly all actives have a fitted effect of over 60% in size
Target sequence (P51450 whole entry, looked up, the tested form may be a part): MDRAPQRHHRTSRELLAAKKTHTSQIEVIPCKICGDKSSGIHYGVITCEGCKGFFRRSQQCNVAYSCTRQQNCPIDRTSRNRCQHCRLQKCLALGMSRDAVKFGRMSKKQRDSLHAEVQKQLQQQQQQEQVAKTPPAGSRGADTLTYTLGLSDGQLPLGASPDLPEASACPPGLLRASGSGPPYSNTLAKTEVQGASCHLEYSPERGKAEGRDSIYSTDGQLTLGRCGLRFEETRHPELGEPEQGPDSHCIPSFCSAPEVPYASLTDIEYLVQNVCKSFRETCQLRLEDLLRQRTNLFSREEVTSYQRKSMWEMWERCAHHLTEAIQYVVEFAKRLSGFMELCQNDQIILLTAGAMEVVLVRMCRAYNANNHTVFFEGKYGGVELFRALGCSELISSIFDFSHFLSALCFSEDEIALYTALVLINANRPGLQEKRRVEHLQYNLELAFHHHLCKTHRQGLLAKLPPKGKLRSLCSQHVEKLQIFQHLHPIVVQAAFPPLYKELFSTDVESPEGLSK
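Stable Schneider cell line, Gal4 DNA-binding domain fused to ROR gamma, UAS-luciferase. Cmpd 1 hr RT → CuSO4 700 uM final → 20 hr RT → luciferase reagent 10 min → luminescence.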
VP16 counter – VP16 counterscreen qHTS for inhibitors of ROR gamma transcriptional activity; Drosophila S2 Gal4-VP16 UAS-luciferase, luminescence, 20 h; Potency, µM (series often up to 53.6 µM), hits mostly inhibitors; hit rate 3.5% among 310,000;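 note: Gal4-VP16 expression switched on by copper sulfate through the metallothionein promoter; nearly all actives have a fitted effect of over 50% in size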
MCF10A rereplic – A quantitative high throughput screen for small molecules that induce DNA re-replication in MCF 10a normal breast cells; MCF 10A DNA re-replication, Hoechst nuclear intensity, 48 h; Potency, µM (series often up to 46.1 µM), most hits filed as activators; hit rate 2.9% among 350,000; AID 624296, 2012; note: nearly all actives have a fitted effect of over 50% in size
SW480 rerep – A quantitative high throughput screen for small molecules that induce DNA re-replication in SW480 colon adenocarcinoma cells; SW480 DNA re-replication, Hoechst DNA content imaging, 48 h; Potency, µM (titrated, usually from 46.1 µM), most hits filed as activators; hit rate 1.8% among 340,000; AID 624297, 2012; note: nearly all actives have a fitted effect of over 55% in size
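Treated cells incubate 48 hr (37 C, 5% CO2), are stained 40 min with Hoechst, and nuclear fluorescence is enumerated; a rise in nuclei with high DNA signal marks re-replication.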
ELG1 DNA repair – qHTS screen for small molecules that inhibit ELG1-dependent DNA repair in human embryonic kidney (HEK293T) cells expressing luciferase-tagged ELG1. HEK293T ELG1-luciferase reporter, luminescence, 16 h; DNA damage induced by 5-fluorouridine. Potency, µM (top dose mostly 46.1 µM), actives largely listed as inhibitors. hit rate 2.3% among 330,000; note: nearly all actives have a fitted effect of over 55% in size
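DMSO vehicle served as the neutral condition. Each well held 2,000 cells given 5-fluorouridine plus compound; after 16 hr at 37 °C/5% CO2, ONE-Glo was added and luciferase measured 30 min later.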
A number is an active result; i = inactive; ? = inconclusive; nt = not tested or not shown; [ ] = dose if it differs, or a comment. Most compounds without a hit are left out; they make up all but 10% or so of the library. Calls come from the whole dose curve; as a rule, active = well fitted curve in the direction sought with a large enough effect; inconclusive = small, poorly fitted or top-dose-only effect, or another doubt; inactive = no such curve, though single readings can be large; an effect the other way counts as inactive or inconclusive.

SMILES | RORgamma inh | VP16 counter | MCF10A rereplic | SW480 rerep | ELG1 DNA repair
CCN(CC)C(=O)c1sc(NC(=O)c2ccoc2C)c(C(=O)OC)c1C | i | i | i | i | ?
C/C(O)=c1/cnc2nc3ccccc3n2c1=O | i | i | i | ? | i
CC(C)C(C(=O)Nc1nccs1)c1ccc(Cl)cc1 (centres undefined) | 14µM | ? | i | i | i
Cc1ccc2cc(CN(CC3CCCO3)S(=O)(=O)c3c(C)ccc4nsnc34)c(=O)[nH]c2c1 (centres undefined) | i | i | ? | i | i
O=C(/C=C\Nc1cccc(F)c1)c1ccc2c(c1)OCO2 | ? | 10µM | i | i | ?
O=C(c1ccccn1)N1CCN(S(=O)(=O)c2cccc(Br)c2)CC1 | nt | nt | i | i | i
CC(C)c1nc(NCCO)c2nnn(Cc3ccccc3)c2n1 | i | i | i | i | i
COc1ccc(/C=C/C(=O)NC(=S)NNC(=O)c2ccco2)cc1 | 3.2µM | ? | ? | ? | i
CC1CN(C(=O)CNC(=O)Cc2cccc3ccccc23)CC(C)O1 (centres undefined) | nt | nt | i | i | i
NC(=O)CC(NC(=O)c1ccc(Br)cc1)c1ccc(NC2CCCCCCC2)c([N+](=O)[O-])c1 (centres undefined) | ? | i | i | i | i
N#CC1(Cc2ccc(Cl)cc2)c2ccccc2C=CN1C(=O)c1ccccc1 (centres undefined) | i | i | ? | i | i
Cc1csc2ncnc(N3CCN(S(=O)(=O)c4cccc(C(F)(F)F)c4)CC3)c12 | ? | 10µM | i | i | ?
CC(C)c1ccc(NC2CCCN(C(=O)c3cccs3)C2)cc1 (centres undefined) | ? | i | i | i | i
CCc1ccc(CCC(=O)Nc2sc3c(c2C#N)CCCC3)o1 | i | i | 4.6µM | 3.3µM | ?
CCOC(=O)c1cc(C(=O)NNC(=O)c2cccc([N+](=O)[O-])c2)c(C)nc1C | nt | nt | i | ? | i
CCC(CO)Oc1cc(NC(=O)c2cccc(OC)c2)c2ncn(C(C)C)c2c1 (centres undefined) | nt | nt | i | i[9.22 µM] | ?
Cc1cc(C)cc(NC(=S)NCCSc2ccc(Cl)cc2)c1 | 2.82µM | 5.01µM | 20.6µM | i | i
C[C@@H](C(=O)N[C@@H](CO)Cc1ccccc1)[C@H]1C[C@]1(C)[C@H](NC(=O)OCc1ccccc1)c1ccccc1 | i | i | nt | nt | nt
COc1cc(Cn2c(N)c(C#N)c3nc4ccccc4nc32)cc(OC)c1 | i | i | 4.6µM | 8.2µM | ?
O=C(COc1ccc(Cl)cc1)NN=C1CCCCCCC1 | 8.9µM | i | i | i | i
CC(C)Oc1ccc(S(=O)(=O)N2CCOCC2)cc1NC(=O)C1=NN(c2ccccc2)C(=O)CC1 | nt | nt | ? | i | 10µM
Oc1ccc(CN2CCN(c3ccccc3)CC2)c2cccnc12 | 1.3µM | 1µM | ? | ? | ?
CCc1cc(C(=O)c2ccc(C)cc2)c(NC(=O)CCl)s1 | i | i | ? | ? | i
COc1ccc(-c2cc(C(F)(F)F)nc(SCC(=O)NCc3ccco3)n2)cc1OC | i | i | i | i | 23µM
CCCCCCCCCCCCCCCC(=O)O[C@H](CC(=O)O)C[N+](C)(C)C | i | i | nt | nt | nt
SMILES | RORgamma inh | VP16 counter | MCF10A rereplic | SW480 rerep | ELG1 DNA repair
CCOC(=O)[C@@H]1[C@H]2COc3ccccc3[C@@H]2N2C(=O)N(c3ccc(F)cc3)C(=O)[C@@]12C | 13µM | i | i | i | i
Cn1c(Cc2ccccc2)n[nH]c1=S | ? | i | i | i | i
COc1ccccc1-c1cc(C(F)(F)F)nc(S(=O)(=O)CCCC(=O)Nc2cc(C)on2)n1 | 11.2µM | 7.94µM | 20.6µM | 16.4µM | ?
Cc1ccc2c(c1)c(C)c(C)n2CC(O)CN1CCCCC1C (centres undefined) | i | i | i | ? | i
COc1cccc(C2NC(c3cccc(OC)c3O)C(C)C(=O)C2C)c1O (centres undefined) | 3.2µM | 4.5µM | ? | ? | ?
O=C(COC(=O)/C=C/c1ccc(C(F)(F)F)cc1)NC1CCS(=O)(=O)C1 (centres undefined) | nt | nt | i | ? | i
O=C(NCc1ccccc1)c1ccc2c(c1)C(=O)N(Cc1cccnc1)C2=O | i | i | i | i | i
Cc1cc(Br)ccc1NC(=O)CN(C)C(=O)C1CCN(C(=O)c2ccc(Cl)cc2)CC1 | nt | nt | i | i | nt
CCOC(=O)/C(=C\c1ccc(N2CCC(c3ccccc3)=N2)cc1)C(C)=O | nt | nt | 1.46µM | 1.46µM | nt
